Data as given in the supplement of paper PMC10849652.
Targets with a hit are over-represented here; the source holds about 7,900 in all. About 0.6% of all pairs of compound and target were hits.

Experiments:
Test in all cases: log2 fold change, soluble protein after heating vs DMSO (PISA); higher = thermal stabilisation; K562 cells, 10 uM, 30 min; active = over 0.2 and 3.5 SD of the protein, either way, in both replicates (recomputed)
alvocidib = compound: CN1CC[C@H](c2c(O)cc(O)c3c(=O)cc(-c4ccccc4Cl)oc23)[C@H](O)C1 [alvocidib]
How it was run: (§1)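 K562 cells at 2×10^6 cells/mL were exposed to 10 μM compound for 30 min, then aliquots were heated for 3 min across 48°C-58°C, pooled, and extracted in PBS containing 0.5% NP-40 at 4°C. The supernatant after 21,000xg for 90 min was taken as soluble protein and measured by TMTpro 16plex LC-MS/MS with channel sums equalised. Thermal stability is reported relative to control samples, with values from duplicates. Fold changes are given on a log2 scale.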

[1] = compound: CNC(=O)C1=CC=CC=C1NC2=NC(=NC=C2Cl)NC3=C(C=C(C=C3)N4CCOCC4)OC
How it was run: as §1

zotarolimus = compound: CO[C@H]1C[C@@H]2CC[C@@H](C)[C@@](O)(O2)C(=O)C(=O)N2CCCC[C@H]2C(=O)O[C@H]([C@H](C)C[C@@H]2CC[C@H](n3cnnn3)[C@H](OC)C2)CC(=O)[C@H](C)/C=C(\C)[C@@H](O)[C@@H](OC)C(=O)[C@H](C)C[C@H](C)/C=C/C=C/C=C/1C [zotarolimus]
How it was run: as §1

[2] = compound: COc1cc2nc(-c3cc(F)ccc3O)nc(N[C@@H]3CNC[C@H]3C(C)(C)O)c2cc1OC
How it was run: as §1

gefitinib = compound: COc1cc2ncnc(Nc3ccc(F)c(Cl)c3)c2cc1OCCCN1CCOCC1 [gefitinib]
How it was run: as §1

lapatinib = compound: CS(=O)(=O)CCNCc1ccc(-c2ccc3ncnc(Nc4ccc(OCc5cccc(F)c5)c(Cl)c4)c3c2)o1 [lapatinib]
How it was run: as §1

pictilisib = compound: CS(=O)(=O)N1CCN(Cc2cc3nc(-c4cccc5[nH]ncc45)nc(N4CCOCC4)c3s2)CC1 [pictilisib]
How it was run: as §1

saracatinib = compound: CN1CCN(CCOc2cc(OC3CCOCC3)c3c(Nc4c(Cl)ccc5c4OCO5)ncnc3c2)CC1 [saracatinib]
How it was run: as §1

sotrastaurin = compound: CN1CCN(c2nc(C3=C(c4c[nH]c5ccccc45)C(=O)NC3=O)c3ccccc3n2)CC1 [sotrastaurin]
How it was run: as §1

Tubastatin A = compound: CN1CCc2c(c3ccccc3n2Cc2ccc(C(=O)NO)cc2)C1 [Tubastatin A]
How it was run: as §1

defactinib = compound: CNC(=O)c1ccc(Nc2ncc(C(F)(F)F)c(NCc3nccnc3N(C)S(C)(=O)=O)n2)cc1 [defactinib]
How it was run: as §1

rucaparib = compound: CNCc1ccc(-c2[nH]c3cc(F)cc4c3c2CCNC4=O)cc1 [rucaparib]
How it was run: as §1

[3] = compound: CNc1nc(-c2ccc3c(N)n[nH]c3c2)cc(N2C[C@@H](C(=O)NC3CCCCC3)CC[C@H]2C)n1
How it was run: as §1

encorafenib = compound: COC(=O)N[C@@H](C)CNc1nccc(-c2cn(C(C)C)nc2-c2cc(Cl)cc(NS(C)(=O)=O)c2F)n1 [encorafenib]
How it was run: as §1

[4] = compound: COC(=O)[C@H](CCSC)NC(=O)C1=C(C=C(C=C1)NC[C@H](CS)N)C2=CC=CC=C2
How it was run: as §1

[5] = compound: COC1=CC=C(C=C1)CN2C=CC3=C2C=C(C=C3)C(=O)NO
How it was run: as §1

filanesib = compound: CON(C)C(=O)N1N=C(c2cc(F)ccc2F)S[C@@]1(CCCN)c1ccccc1 [filanesib]
How it was run: as §1

idasanutlin = compound: COc1cc(C(=O)O)ccc1NC(=O)[C@@H]1N[C@@H](CC(C)(C)C)[C@](C#N)(c2ccc(Cl)cc2F)[C@H]1c1cccc(Cl)c1F [idasanutlin]
How it was run: as §1

alisertib = compound: COc1cc(Nc2ncc3c(n2)-c2ccc(Cl)cc2C(c2c(F)cccc2OC)=NC3)ccc1C(=O)O [alisertib]
How it was run: as §1

[6] = compound: COc1cccc2cc(-c3nc([C@H]4CC[C@H](C(=O)O)CC4)n4ncnc(N)c34)[nH]c12
How it was run: as §1

Measured: log2 fold change

PSMC1 (UniProt G3V4X1)
inactive: alvocidib 0.031 | [1] -0.011 | zotarolimus -0.045 | [2] -0.106 | gefitinib -0.036 | lapatinib -0.105 | pictilisib -0.071

PKM isoform 2 (UniProt P14618)
Chain of UniProt P14618 (P14618 whole entry, looked up): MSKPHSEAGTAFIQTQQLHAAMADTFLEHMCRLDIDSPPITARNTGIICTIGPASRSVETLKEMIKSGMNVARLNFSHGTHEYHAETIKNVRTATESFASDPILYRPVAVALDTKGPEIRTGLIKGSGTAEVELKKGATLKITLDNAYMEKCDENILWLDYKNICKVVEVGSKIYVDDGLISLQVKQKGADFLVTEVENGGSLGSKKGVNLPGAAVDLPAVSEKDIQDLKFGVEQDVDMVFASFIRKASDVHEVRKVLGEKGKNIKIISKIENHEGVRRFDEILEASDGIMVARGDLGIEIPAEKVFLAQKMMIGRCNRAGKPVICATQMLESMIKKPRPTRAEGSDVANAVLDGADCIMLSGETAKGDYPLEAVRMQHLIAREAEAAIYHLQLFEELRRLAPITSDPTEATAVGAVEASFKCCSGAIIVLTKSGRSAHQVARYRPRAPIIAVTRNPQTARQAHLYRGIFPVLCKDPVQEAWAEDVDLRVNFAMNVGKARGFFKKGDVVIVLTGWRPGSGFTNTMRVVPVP
inactive: saracatinib 0.202 | sotrastaurin -0.133 | Tubastatin A -0.052 | defactinib -0.045 | rucaparib 0.125 | [3] -0.063 | encorafenib -0.09 | [4] -0.081 | [5] 0.141 | filanesib 0.04 | idasanutlin -0.049 | alisertib -0.139 | [2] 0.141 | gefitinib -0.056 | [6] 0.059 | lapatinib -0.115 | pictilisib 0.109

PTEN isoform 2 (UniProt P60484)
Chain of UniProt P60484 (P60484 whole entry, looked up): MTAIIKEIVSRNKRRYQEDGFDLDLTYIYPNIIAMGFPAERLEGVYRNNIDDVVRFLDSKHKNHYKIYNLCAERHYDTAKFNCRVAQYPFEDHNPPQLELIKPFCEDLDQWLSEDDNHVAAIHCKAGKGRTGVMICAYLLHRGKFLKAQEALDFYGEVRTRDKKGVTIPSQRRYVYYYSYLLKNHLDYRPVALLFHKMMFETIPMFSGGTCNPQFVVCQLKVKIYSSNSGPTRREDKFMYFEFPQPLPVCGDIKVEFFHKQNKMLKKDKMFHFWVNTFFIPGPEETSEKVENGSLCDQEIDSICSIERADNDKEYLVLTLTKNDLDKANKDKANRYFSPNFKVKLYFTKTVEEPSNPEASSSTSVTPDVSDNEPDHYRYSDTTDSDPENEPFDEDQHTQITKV
inactive: [1] -0.247 | rucaparib -0.108 | encorafenib 0.015 | [5] 0.081 | [2] -0.251 | lapatinib 0.094 | pictilisib -0.028

PSMC3 (UniProt E9PLG2)
inactive: saracatinib -0.197 | sotrastaurin 0.081 | Tubastatin A 0.079 | defactinib 0.172 | [3] -0.252 | [4] -0.026 | [5] -0.612 | filanesib 0.17 | alisertib 0.071 | [6] 0.079

PIM1 isoform 2 (UniProt P11309)
Chain of UniProt P11309 (P11309 whole entry, looked up): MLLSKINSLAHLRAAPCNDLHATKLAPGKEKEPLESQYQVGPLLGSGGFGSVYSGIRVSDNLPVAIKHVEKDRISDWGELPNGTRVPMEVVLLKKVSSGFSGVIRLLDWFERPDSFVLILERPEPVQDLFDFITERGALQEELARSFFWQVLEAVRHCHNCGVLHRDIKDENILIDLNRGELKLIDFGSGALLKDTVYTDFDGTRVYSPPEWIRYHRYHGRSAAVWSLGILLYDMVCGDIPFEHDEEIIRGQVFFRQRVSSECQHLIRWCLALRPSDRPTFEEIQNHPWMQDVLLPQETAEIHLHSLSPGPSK
inactive: alisertib 0.267 | [6] -0.327 | pictilisib -0.126

PRKX (UniProt P51817)
Chain of UniProt P51817 (P51817 whole entry, looked up): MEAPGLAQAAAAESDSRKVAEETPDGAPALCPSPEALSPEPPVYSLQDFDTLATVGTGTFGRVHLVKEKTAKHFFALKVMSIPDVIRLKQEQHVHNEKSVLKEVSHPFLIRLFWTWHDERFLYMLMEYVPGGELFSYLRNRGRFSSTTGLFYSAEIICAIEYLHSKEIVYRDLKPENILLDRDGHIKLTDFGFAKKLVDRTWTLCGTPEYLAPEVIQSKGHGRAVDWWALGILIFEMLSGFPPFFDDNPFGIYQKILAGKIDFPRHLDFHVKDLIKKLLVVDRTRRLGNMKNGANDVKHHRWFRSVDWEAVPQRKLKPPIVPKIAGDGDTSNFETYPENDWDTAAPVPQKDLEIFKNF
inactive: [1] -0.139 | alisertib 0.014 | [6] 0.098

PTK2B (UniProt Q14289)
Chain of UniProt Q14289 (Q14289 whole entry, looked up): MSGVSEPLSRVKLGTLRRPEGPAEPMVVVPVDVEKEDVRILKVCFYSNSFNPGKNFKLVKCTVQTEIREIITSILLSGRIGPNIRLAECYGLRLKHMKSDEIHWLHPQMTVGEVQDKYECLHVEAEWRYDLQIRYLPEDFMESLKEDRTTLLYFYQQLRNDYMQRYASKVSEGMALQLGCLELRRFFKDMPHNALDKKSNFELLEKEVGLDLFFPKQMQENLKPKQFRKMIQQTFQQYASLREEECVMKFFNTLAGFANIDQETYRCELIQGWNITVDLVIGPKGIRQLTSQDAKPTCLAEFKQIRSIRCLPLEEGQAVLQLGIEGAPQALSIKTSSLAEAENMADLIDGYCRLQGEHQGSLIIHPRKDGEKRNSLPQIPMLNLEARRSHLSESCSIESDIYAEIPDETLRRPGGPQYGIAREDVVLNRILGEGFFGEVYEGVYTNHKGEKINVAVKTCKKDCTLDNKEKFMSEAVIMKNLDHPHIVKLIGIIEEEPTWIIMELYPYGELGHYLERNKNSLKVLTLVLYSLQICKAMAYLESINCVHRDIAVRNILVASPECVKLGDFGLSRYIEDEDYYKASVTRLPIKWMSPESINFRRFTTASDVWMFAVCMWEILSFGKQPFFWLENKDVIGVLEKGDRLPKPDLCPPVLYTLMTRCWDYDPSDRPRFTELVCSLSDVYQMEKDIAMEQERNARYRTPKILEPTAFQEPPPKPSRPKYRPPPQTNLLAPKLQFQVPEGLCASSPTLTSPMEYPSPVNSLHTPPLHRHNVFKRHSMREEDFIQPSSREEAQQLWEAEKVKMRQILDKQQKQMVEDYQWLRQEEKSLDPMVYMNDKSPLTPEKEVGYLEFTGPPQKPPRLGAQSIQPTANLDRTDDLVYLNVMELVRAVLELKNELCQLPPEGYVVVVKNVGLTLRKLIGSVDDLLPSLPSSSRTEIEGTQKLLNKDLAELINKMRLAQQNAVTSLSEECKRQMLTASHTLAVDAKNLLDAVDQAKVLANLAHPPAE
inactive: saracatinib 0.163 | sotrastaurin -0.104 | Tubastatin A 0.078 | [1] 0.309 | defactinib 0.36 | [3] -0.034 | [4] -0.155 | [5] 0.083 | filanesib -0.077 | zotarolimus 0.019 | idasanutlin 0.026 | alisertib 0.064 | [2] 0.345 | gefitinib -0.011 | [6] -0.057 | lapatinib -0.022 | pictilisib 0.117

POLR2E (UniProt P19388)
inactive: saracatinib -0.077 | alvocidib 0.212 | Tubastatin A -0.009 | [1] -0.076 | defactinib 0.216 | rucaparib 0.153 | [3] 0.104 | encorafenib 0.025 | [4] -0.081 | [5] 0.095 | zotarolimus -0.065 | idasanutlin -0.061 | alisertib -0.21 | gefitinib 0.007 | [6] 0.029 | lapatinib -0.013 | pictilisib 0.063
active: [2] 0.291

PPP1R12B isoform 6 (UniProt O60237)
Chain of UniProt O60237 (O60237 whole entry, looked up): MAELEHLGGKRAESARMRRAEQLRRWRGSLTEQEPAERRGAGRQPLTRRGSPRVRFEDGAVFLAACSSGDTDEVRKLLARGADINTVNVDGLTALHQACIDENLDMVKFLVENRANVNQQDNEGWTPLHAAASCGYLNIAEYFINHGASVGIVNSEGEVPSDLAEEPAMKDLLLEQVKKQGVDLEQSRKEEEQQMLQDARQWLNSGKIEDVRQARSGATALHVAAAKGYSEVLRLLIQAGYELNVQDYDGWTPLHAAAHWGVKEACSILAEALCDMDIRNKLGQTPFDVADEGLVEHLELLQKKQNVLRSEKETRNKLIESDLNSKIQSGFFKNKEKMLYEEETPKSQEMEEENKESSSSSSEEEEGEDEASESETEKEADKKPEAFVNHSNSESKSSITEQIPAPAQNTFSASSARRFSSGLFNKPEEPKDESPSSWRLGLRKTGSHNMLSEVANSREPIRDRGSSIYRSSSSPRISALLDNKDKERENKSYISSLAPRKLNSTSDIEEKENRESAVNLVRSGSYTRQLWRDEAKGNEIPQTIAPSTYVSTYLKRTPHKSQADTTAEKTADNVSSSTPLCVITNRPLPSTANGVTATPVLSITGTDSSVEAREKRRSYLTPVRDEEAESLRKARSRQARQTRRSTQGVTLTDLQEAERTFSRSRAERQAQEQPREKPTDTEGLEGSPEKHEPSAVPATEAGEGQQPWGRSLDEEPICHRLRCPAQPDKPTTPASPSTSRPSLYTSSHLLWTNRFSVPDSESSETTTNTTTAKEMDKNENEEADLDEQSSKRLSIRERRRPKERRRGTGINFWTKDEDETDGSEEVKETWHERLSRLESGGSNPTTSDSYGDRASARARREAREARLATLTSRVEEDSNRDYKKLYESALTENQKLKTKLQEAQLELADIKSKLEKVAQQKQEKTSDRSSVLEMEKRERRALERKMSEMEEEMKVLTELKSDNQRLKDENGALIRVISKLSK
inactive: [1] 0 | gefitinib 0.077

PSD3 (UniProt Q9NYI0)
Chain of UniProt Q9NYI0 (Q9NYI0 whole entry, looked up): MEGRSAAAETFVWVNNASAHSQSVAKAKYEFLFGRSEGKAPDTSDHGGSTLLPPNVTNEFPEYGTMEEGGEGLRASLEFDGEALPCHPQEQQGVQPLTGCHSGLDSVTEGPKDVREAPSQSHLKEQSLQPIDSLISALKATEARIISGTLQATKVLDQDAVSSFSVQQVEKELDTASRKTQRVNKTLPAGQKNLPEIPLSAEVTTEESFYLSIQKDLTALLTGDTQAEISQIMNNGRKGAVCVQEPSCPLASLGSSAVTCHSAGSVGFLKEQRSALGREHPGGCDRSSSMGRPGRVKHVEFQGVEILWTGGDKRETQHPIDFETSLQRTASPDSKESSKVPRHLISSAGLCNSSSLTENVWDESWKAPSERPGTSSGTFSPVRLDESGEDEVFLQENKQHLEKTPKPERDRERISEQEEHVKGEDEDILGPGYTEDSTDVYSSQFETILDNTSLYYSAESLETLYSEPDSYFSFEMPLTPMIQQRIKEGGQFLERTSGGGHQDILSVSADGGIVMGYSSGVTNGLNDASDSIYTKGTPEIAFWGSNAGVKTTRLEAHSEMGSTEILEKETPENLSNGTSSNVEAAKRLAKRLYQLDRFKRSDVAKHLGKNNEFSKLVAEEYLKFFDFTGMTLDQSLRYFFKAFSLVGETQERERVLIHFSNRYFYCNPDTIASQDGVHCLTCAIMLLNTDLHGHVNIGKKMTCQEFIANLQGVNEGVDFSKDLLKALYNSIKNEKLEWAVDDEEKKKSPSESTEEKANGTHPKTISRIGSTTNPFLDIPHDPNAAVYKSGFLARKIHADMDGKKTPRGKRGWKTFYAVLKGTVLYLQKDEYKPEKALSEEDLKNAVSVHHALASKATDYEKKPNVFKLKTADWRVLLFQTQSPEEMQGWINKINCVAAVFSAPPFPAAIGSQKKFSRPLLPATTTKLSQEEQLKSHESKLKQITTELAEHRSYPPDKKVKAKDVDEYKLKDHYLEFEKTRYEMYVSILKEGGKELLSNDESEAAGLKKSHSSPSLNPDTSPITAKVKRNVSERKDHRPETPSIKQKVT
inactive: alvocidib -0.054 | defactinib -0.004 | rucaparib -0.03 | encorafenib 0.003 | [4] -0.019 | [5] -0.003 | zotarolimus 0.074 | idasanutlin 0.015 | alisertib -0.003 | [2] 0.141 | gefitinib 0.036 | [6] 0.069 | lapatinib -0.07

PTP4A3 (UniProt O75365)
Chain of UniProt O75365 (O75365 whole entry, looked up): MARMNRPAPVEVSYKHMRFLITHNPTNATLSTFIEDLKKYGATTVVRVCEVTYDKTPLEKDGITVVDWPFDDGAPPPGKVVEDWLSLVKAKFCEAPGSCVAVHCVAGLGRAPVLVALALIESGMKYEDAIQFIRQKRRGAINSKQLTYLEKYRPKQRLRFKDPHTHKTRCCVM
active: defactinib -1.14
inactive: [4] -0.029
